# High-throughput results as filed in PubChem BioAssay.
# FMDV inh = High Throughput Screening for Foot and Mouth Disease Virus Antivirals. actives 1.2% (n = 410,000). AID 1159524, 2015. Potency, µM (top dose mostly 57.9 µM), inactives show at the highest dose activity change, negative = inhibition, usual class: inhibitors. FMDV antiviral cell-based qHTS; calls by dose curve; tested in HEK293T cells; further: read-out not given here; potency means the concentration at half of the fitted maximal effect; nearly all actives have a fitted effect of over 45% in size
# MARV entry inh = qHTS for inhibitors of binding or entry into cells for Marburg Virus; Marburg virus pseudotyped entry inhibition, cell reporter; Potency, µM (series often up to 37.8 µM), for inactives: top-dose activity change, negative = inhibition, hits mostly inhibitors; actives 1.8% (n = 300,000); calls by dose curve; tested in HEK293 cells; further: potency means the concentration at half of the fitted maximal effect
# LASV entry inh = qHTS for Inhibitors of binding or entry into cells for Lassa Virus. Lassa virus pseudotype entry inhibition, cell reporter. Potency, µM (top dose mostly 37.9 µM), inactives show top-dose activity change, negative = inhibition, usual class: inhibitors. actives 1.2% (n = 300,000); calls by dose curve; tested in HEK293 cells; further: potency means the concentration at half of the fitted maximal effect; nearly all actives have a fitted effect of over 50% in size
# HCMV inh = qHTS Assay for inhibitors of the human cytomegalovirus (HCMV). HFF cells, HCMV-luciferase reporter, 72 h; stronger effect = lower value. activity change, negative = inhibition, % at 57.5 µM. actives 4.5% (n = 410,000). AID 1259415, 2018; in the data active means activity change below about -60%; inconclusive means no clear call, values can overlap the other calls; inactive means above about -39%
#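 Human foreskin fibroblasts infected with luciferase-reporter HCMV at MOI 1 PFU/cell, compounds at two doses. Luciferase measured 72 h post infection; normalized to buffer-only basal and Salinomycin (10uM) controls.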
# Numbers without * were called inactive; ? = inconclusive; / = no result given; + = active, no number; ! = a repeat was not active; [ ] = another dose, or the depositor's remark. Sampled rows, rich in hits. Any-hit rate of the full collection: about 6.2%. On the % scale 0 is the no-effect control and ±100 the full control effect.
SMILES,FMDV inh,MARV entry inh,LASV entry inh,HCMV inh
CCN1C(=O)c2ccccc2Sc2ccc(NC(=O)Nc3cc(C)cc(C)c3)cc21,?,4.7%[46.1 µM],0.1%[46.1 µM],-99.5*
CCOC(=O)N1CCN(S(=O)(=O)c2cc(OCC(=O)NC3CCCCC3)c(C)cc2Cl)CC1,-0.3%,?,17.8%,-69.7*
COc1ccc(CC(=O)Nc2cccc(-c3ccc4nncn4n3)c2)cc1OC,17.8µM*,?,?,0.0
Cc1cc(C(C)(C)C)oc1C(=O)N1CCN(C(=O)c2oc(C(C)(C)C)cc2C)CC1,?,3.3%,/,-66.5*
Cn1c(SCc2cccc(C#N)c2)nc2ccccc2c1=O,?,-7.0%[46.1 µM],?,-64.3*
CC(=O)N(CCC1(C(C)C)CCOC(C)(C)C1)C(C)c1cccs1 (stereo not given),-11.2%,-21.6%[46.1 µM],?,21.4
CCS(=O)(=O)c1cc([N+](=O)[O-])c(Sc2ccccc2NC(C)=O)s1,15.8µM*,?,?,?
CSCCC(NC(=O)c1ccccc1Br)C(=O)NCC1CCCCC1 (stereo not given),11.5%,12.9%[46.1 µM],-2.5%[46.1 µM],-27.0
O=S(=O)(c1ccc(-c2cnc(C3CC3)o2)cc1)N1CCN(c2ccc(F)cc2)CC1,0.0%,/,7.94µM*,-77.2*
COc1cc(NC(=O)c2c3c(nc4ccccc24)CCC3)cc(OC)c1,-19.3%,?,-3.8%,-101.9*
CC(=O)Nc1ccc(S(=O)(=O)N=S(C)C)cc1,-18.3%,-15.2%,3.3%,-20.0
Cc1ccc(C(=O)CC(=O)c2ccccc2C)c(O)c1,26.2%,?,?,?
CC(C)CCn1c(Sc2nc3ccccc3o2)nc2c1c(=O)[nH]c(=O)n2C,0.0%,?,-19.0%,-78.4*
CCCc1c(-c2cccc(F)c2)ncn1CCc1ccccc1OC,?,/,/,-74.2*
C[C@@H]1CN([C@H](C)CO)C(=O)CCCn2nncc2CO[C@H]1CN(C)C(=O)c1ccc2ccn(C)c2c1,-1.7%,/,/,-2.7
O=C(CCC1CCCC1)N1CCc2c([nH]c3ccccc23)C1c1ccc(Cl)cc1 (stereo not given),-12.9%,/,?,-69.2*
O=C(COC(=O)Cc1n[nH]c(=O)c2ccccc12)NNC(=O)c1ccc(Cl)cc1,6.1%,?,1.0%,57.7
COc1ccc(OC)c(C2NC(=O)N(C)C(C)=C2C(=O)OCc2ccccc2)c1 (stereo not given),?,/,/,10.3
CCOc1cc(/C=C2\C(=O)N(CCc3ccc(OC)c(OC)c3)C(C)=C2C(=O)OC)ccc1O,20µM*,16.6%,-5.7%,-22.4
Cc1c(C)c2cc(Cl)c(OCC(=O)Nc3ccccn3)cc2oc1=O,0.0%,/,/,3.9
CC(C)C[C@H]1CN([C@@H](Cc2ccc(O)cc2)CN2CCC[C@H]2CN2C(=O)C(=O)NC[C@@H]2Cc2ccccc2)C(=O)C(=O)N1CC1CCCCC1,20.1%,/,/,-11.7
CCN(CC)C(=O)CSc1nnc(-c2ccccn2)n1-c1ccccc1OC,-9.4%,/,/,-16.7
Cc1ccc2c(=O)c(C(=O)c3ccc(F)cc3)cn(CC(=O)Nc3ccc4c(c3)OCCO4)c2n1,-6.8%,/,16.5%[46.1 µM],-23.8
O=C(/C=C/c1ccccc1[N+](=O)[O-])NCc1ccccc1Cl,0.0%,?,-4.4%[46.1 µM],-20.5
COC(=O)c1cc(O)cc(OC)c1Oc1cc(C)cc(O)c1C(=O)O,0.5%,/,/,-105.7*
SMILES,FMDV inh,MARV entry inh,LASV entry inh,HCMV inh
O=C(CC1Nc2ccccc2NC1=O)NCCCN1CCCCCC1 (stereo not given),-6.0%,?,-3.4%,-3.4
COc1ccc(CC(=O)Nc2nc(OCCN3CCCC3=O)cnc2-c2cccc(C(F)(F)F)c2)cc1,-13.4%,/,/,18.7
CCOCCCNC(=O)c1ccc(-n2c(-c3ccccc3)cc3c2CCCC3)cc1,-6.2%,/,?,-66.0*
Cc1c(C)n(Cc2ccccc2)c2ncnc(N)c12,0.0%,-11.4%,-4.5%,-60.1*
CCN(CC)P(=O)(Nc1ccc(C)cc1Br)c1ccc(N(C)C)cc1NC(=O)c1ccco1 (stereo not given),-29.0%,11.2µM*,/,-78.0*
O=C(O)c1ccc2c(c1)C(=O)N(c1cccc(C(=O)/C=C/c3ccccc3)c1)C2=O,25.1µM*,16.3%[14.2 µM],14.1%,134.4
CCOC(=O)N1CCN(CC(O)COc2ccccc2C(C)CC)CC1 (stereo not given),-22.6%,0.0%,-12.1%,-20.4
CCc1cc(C(=O)NNC(=O)CCl)sc1C,14.8%,?,?,-64.4*
CCCCCn1c(=N)n(CC(O)COc2ccccc2OC)c2ccccc21 (stereo not given),?,?,?,-37.4
CC1=C(C(=O)Nc2ccc(Cl)cc2)C(c2ccccc2)n2ncc(C(=O)Nc3ccccc3)c2N1 (stereo not given),-13.7%,?,?,12.9
CCCCCCN1C[C@H](O)[C@@H](n2cc(-c3ccc(F)cc3)nn2)C[C@H]1c1ccc(C)cc1,/,/,25µM*,/
Cn1c(SCC(=O)c2cc(Cl)c(Cl)s2)nnc1-c1ccco1,17.2%,7.0%[14.2 µM],-1.1%,-18.2
COc1ccc(-c2csc(-c3cccnc3)n2)cc1C,26.9%,-14.0%,4.7%,-103.1*
Cc1ccccc1C(=O)NC(NC(=O)c1ccccc1C)c1cccc([N+](=O)[O-])c1,4.7%,?,?,-36.2
NC(=O)c1ccsc1NC(=O)COC(=O)COc1ccccc1F,-17.5%,?,-0.9%,-18.3
COc1cc(NC(=O)Nc2c[nH]c(=O)[nH]c2=O)cc(OC)c1OC,-20.6%,/,2.2%[46.1 µM],-5.5
O=C(c1ccc2c(c1)N(Cc1ccc(F)cc1)C(=O)c1ccccc1S2(=O)=O)N1CCCCCC1,3.5%,-15.1%[46.1 µM],-22.9%[46.1 µM],?
CC(C)C[C@H](NC(=O)c1nc[nH]c1C(=O)N1CCN(C(=O)OC(C)(C)C)CC1)C(=O)OC(C)(C)C,-16.5%,/,/,-96.0*
CCC(CC)C(=O)Nc1ccc(S(=O)(=O)N2CCC(c3nc4ccccc4s3)CC2)cc1,-29.2%,19.6%[46.1 µM],7.2%[46.1 µM],6.8
COc1ccc(-c2cc(=O)c3c(O)cc(O[C@@H]4OC(COC5OC(C)C(O)C(O)[C@@H]5O)C(O)C(O)C4O)cc3o2)cc1 (stereo not given in full),-3.3%,/,/,/
COc1ccc2c(c1)OC[C@H]1[C@H]2N2C(=O)[C@H](C)NC(=O)[C@@]2(C)[C@H]1c1ccccc1,-3.7%,/,/,-91.1*
Cc1cc(C)c(S(=O)(=O)N2CCN(C(=O)c3cc(=O)[nH]c4ccccc34)CC2)c(C)c1,-24.7%,/,/,-0.7
O=[N+]([O-])c1ccc2c(c1)C(N1CCOCC1)/C(=C/COc1ccc3ccccc3c1Br)O2 (stereo not given),?,12.6µM*,?,14.9
CC1(Cc2ccc3c(c2)OCO3)C(=O)Nc2c(Cl)ccc(Cl)c21 (stereo not given),0.0%,/,/,-68.4*
c1ccc(-c2cn3ccccc3n2)cc1,3.9%,11.2µM*,-15.9%[46.1 µM],93.7
O=C(CN1C(=O)c2ccccc2C1=O)Oc1ccc(Cl)cc1,-11.8%,-3.1%[46.1 µM],6.5%[46.1 µM],-4.6
Cc1cccc(C)c1NC(=O)CSc1nnc(Cc2ccccc2)o1,1.3%,-26.2%[46.1 µM],1.8%,-12.2
O=C(Nc1ccc(Cc2ccncc2)cc1)C1CCC(N2C(=O)C3C4C=CC(C5CC45)C3C2=O)CC1 (stereo not given),14.1µM*,?,?,-84.9*
CC(=O)Nc1nonc1-c1nc2ccccc2n1CCC(C)C,-24.9%,?,-5.2%,?
O=C(O)c1ccc2c(=O)n3cc(C(=O)c4ccccc4O)cc(Cl)c3nc2c1,0.0%,/,/,-79.8*
